Results published in PubChem BioAssay (NCATS).
Results filed as inconclusive are left out. Entries that show only a call come without a potency. Activity calls are given as the source filed them. The call rests on the fitted dose curve.

target: Atrial natriuretic peptide receptor 2 (Homo sapiens) (UniProt P20594); assay: Natriuretic polypeptide receptor (hNpr2) antagonism - Pilot subtype selectivity assay (AID 1347050); settings: NPR2-expressing cells, cGMP antagonist-mode read-out; series mostly up to 38.3 µM
Sequence (P20594 whole entry, looked up): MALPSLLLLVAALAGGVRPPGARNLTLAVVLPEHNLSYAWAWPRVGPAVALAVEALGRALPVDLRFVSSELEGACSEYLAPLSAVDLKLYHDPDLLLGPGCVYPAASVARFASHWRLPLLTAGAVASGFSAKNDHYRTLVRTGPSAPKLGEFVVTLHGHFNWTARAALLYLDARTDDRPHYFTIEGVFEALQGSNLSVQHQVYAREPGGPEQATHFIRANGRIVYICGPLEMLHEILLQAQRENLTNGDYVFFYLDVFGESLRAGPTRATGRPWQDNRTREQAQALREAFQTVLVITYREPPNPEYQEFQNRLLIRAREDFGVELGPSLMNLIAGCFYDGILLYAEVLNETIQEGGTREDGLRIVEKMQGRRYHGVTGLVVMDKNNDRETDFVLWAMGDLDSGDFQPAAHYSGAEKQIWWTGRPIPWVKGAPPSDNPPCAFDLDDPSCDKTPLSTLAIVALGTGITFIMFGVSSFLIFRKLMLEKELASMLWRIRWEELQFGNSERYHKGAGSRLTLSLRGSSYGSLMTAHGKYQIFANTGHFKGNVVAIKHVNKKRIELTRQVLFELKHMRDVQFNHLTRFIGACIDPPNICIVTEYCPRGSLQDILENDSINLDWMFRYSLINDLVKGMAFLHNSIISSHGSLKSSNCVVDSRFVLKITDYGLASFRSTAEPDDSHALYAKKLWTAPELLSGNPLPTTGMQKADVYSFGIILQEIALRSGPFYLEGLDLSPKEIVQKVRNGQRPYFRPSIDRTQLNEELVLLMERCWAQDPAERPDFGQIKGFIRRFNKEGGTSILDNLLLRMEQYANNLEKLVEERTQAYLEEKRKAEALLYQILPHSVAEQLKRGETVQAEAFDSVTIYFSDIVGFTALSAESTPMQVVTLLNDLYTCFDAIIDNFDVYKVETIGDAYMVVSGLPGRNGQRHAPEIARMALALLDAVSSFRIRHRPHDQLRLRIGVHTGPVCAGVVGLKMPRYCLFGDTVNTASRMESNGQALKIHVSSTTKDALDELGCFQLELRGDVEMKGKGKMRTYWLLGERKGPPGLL
Outline: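 HEK293 cells expressing hNpr2 and a GloSensor cGMP luciferase sensor, 1500/well, preloaded 2 h with 2% GloSensor reagent, compound 30 min, then 1 nM hNppC for 20 min. Antagonism from luminescence after versus baseline pre-read; LOPAC in 1:5 titrations.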

| SMILES | Potency |
| --- | --- |
| CC(=O)[C@H]1CC[C@H]2[C@@H]3CCC4=CC(=O)CC[C@]4(C)[C@H]3CC[C@]12C | inactive |
| CC1=C(C(=O)O)N2C(=O)[C@@H](NC(=O)C(N)c3ccccc3)[C@H]2SC1 (stereo partly drawn) | inactive |
| CC1CC2C3CCC4=CC(=O)C=C[C@]4(C)[C@@]3(F)[C@@H](O)C[C@]2(C)[C@@]1(O)C(=O)CO (stereo partly drawn) | inactive |
| Nc1nc(N)c2nc(CNc3ccc(C(=O)NC(CCC(=O)O)C(=O)O)cc3)cnc2n1 (stereo not drawn) | inactive |
| NC(=O)c1ccc2[nH]ccc2c1 | inactive |
| N[C@@H](Cc1ccc(O)c(O)c1)C(=O)O | inactive |
| NC(=O)c1cccc(N)c1 | inactive |
| O=C(O)C1CCCN(CCC=C(c2ccccc2)c2ccccc2)C1 (stereo not drawn) | inactive |
| CCN1CCCC1CNC(=O)c1cc(S(N)(=O)=O)ccc1OC (stereo not drawn) | inactive |
| CCCCS(=N)(=O)CCC(N)C(=O)O (stereo not drawn) | inactive |
| CCN(CC)CC#CCOC(=O)C(O)(c1ccccc1)C1CCCCC1 (stereo not drawn) | inactive |
| COc1cc2ncnc(Nc3cccc(Cl)c3)c2cc1OC | inactive |
| CC(C)NCC(O)c1ccc(NS(C)(=O)=O)cc1 (stereo not drawn) | inactive |
